In PubChem BioAssay (Tox21) one finds Potency and outcome data, which are given here for eight compounds.

The nature of assay [1]: qHTS assay for small molecule agonists of the p53 signaling pathway (AID 651631; calls by dose curve; also: nearly all actives have a fitted effect of over 15% in size). The gist of the method:
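HCT-116 cells carrying a stable p53 response element–beta-lactamase reporter were plated, rested 5 h at 37 °C, then exposed to compound in DMSO for 16 h at 37 °C; reporter activity was read as FRET substrate fluorescence after 2 h at room temperature.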
(In general: In qHTS, concentration-response curves come from the screen itself.)

Assay [2] can be described thus: qHTS assay for small molecules that induce genotoxicity in human embryonic kidney cells expressing luciferase-tagged ATAD5 (AID 651632). Also: nearly all actives have a fitted effect of over 15% in size. The gist of the method:
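Reporter cells (HEK293T) express luciferase-tagged ATAD5, a protein that accumulates after DNA damage. Treat 16 hr at 37C/5% CO2, add Amplite, wait 30 min at RT, and read luminescence.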

Assay [3] is described as follows: qHTS assay for small molecule agonists of the p53 signaling pathway - cell viability (AID 651633; calls by dose curve; also: series mostly up to about 83 µM; nearly all actives have a fitted effect of over 30% in size). The gist of the method:
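p53RE-bla cells, seeded at 4,000 per well and rested 5 h at 37 C/5% CO2, received compounds in DMSO for 16 h at 37 C. CellTiter-Glo was then added, and luminescence was read after 30 min at room temperature to gauge cytotoxicity.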

A short description of assay [4]: qHTS assay for small molecule disruptors of the mitochondrial membrane potential - cell viability (AID 720634; calls by dose curve;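 also: human HepG2 liver cancer cells; series mostly up to about 83 µM; nearly all actives have a fitted effect of over 20% in size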). The gist of the method: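 Measuring cytotoxicity alongside mitochondrial potential, the screen quantified ATP by luminescence in HepG2 cells after 1 hr compound incubation and a 30 min room-temperature CellTiter-Glo step.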
Assay [5] is described as follows: qHTS assay to test for compound auto fluorescence at 590 nm (red) in HepG2 cells (AID 720674). The gist of the method:
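Rose Bengal sodium served as the red fluorophore standard. HepG2 monolayers (overnight attachment, MEM with 10% FBS) were exposed to test compounds for 1 hr at 37 C and read at Ex 540/Em 590 nm.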

Assay [6] in a line: qHTS assay to test for compound auto fluorescence at 460 nm (blue) in HEK293 cells (AID 720678). The gist of the method: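 Intrinsic compound fluorescence is recorded in live HEK293 cultures after overnight incubation at 37C, 5% CO2, using excitation 405 nm and emission 460 nm. Values are referenced to triamterene.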
A short description of assay [7]: qHTS assay to test for compound auto fluorescence at 590 nm (red) in HEK293 cells (AID 720679). Summed up:
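Red autofluorescence, HEK293 cells: 2,000 cells/well; attach 4-5 hr 37C; add 23 nL cpd or DMSO; incubate o/n 37C 5% CO2; read Ex540/Em590; Rose Bengal sodium reference.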

A short description of assay [8]: qHTS assay to test for compound auto fluorescence at 535 nm (green) in HEK293 cells (AID 720680).
Assay [9] can be described thus: qHTS assay to test for compound auto fluorescence at 460 nm (blue) in HEK293 cell free culture (AID 720681). The gist of the method:
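Test compounds were pinned into cell-free culture medium (DMEM with 10% FBS) and fluorescence was read directly at Ex/Em 405/460 nm. Signals were expressed as fluorescence equivalents of triamterene, with DMSO vehicle as control.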

A short description of assay [10]: qHTS assay to test for compound auto fluorescence at 535 nm (green) in HEK293 cell free culture (AID 720682). The gist of the method:
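Read-out: 485/535 nm fluorescence intensity, calibrated against fluorescein. Medium only (DMEM + 10% FBS, no cells); test compound or DMSO vehicle added by pintool before plate reading.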

Assay [11] can be described thus: qHTS assay to test for compound auto fluorescence at 590 nm (red) in HepG2 cell free culture (AID 720684). Summed up:
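Red fluorescence (540 nm excitation, 590 nm emission) was measured after compound transfer into cell-free MEM supplemented with 10% FBS. Values are equivalencies against Rose Bengal sodium.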

Assay [12] in a line: qHTS assay to test for compound auto fluorescence at 460 nm (blue) in HepG2 cell free culture (AID 720685). The gist of the method:
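Compound (23 nL) or DMSO pinned into cell-free MEM with 10% FBS; blue fluorescence read at 405/460 nm excitation/emission, expressed as auto-fluorescence equivalency to triamterene.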

The nature of assay [13]: qHTS assay to test for compound auto fluorescence at 535 nm (green) in HepG2 cell free culture (AID 720686).
Assay [14] is described as follows: qHTS assay to test for compound auto fluorescence at 460 nm (blue) in HepG2 cells (AID 720687). Summed up: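 Cells (2,000/well in MEM with 10% FBS) attached overnight at 37 C, then were exposed to compound or DMSO for 1 hr at 37 C, 5% CO2. Fluorescence read at Ex/Em 405/460 nm, expressed as triamterene-equivalent signal.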
Assay [15] is described as follows: qHTS assay for small molecules that induce genotoxicity in human embryonic kidney cells expressing luciferase-tagged ATAD5 - cell viability (AID 651634; calls by dose curve; also: nearly all actives have a fitted effect of over 25% in size). Summed up:
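Seeding of 2,000 HEK293T ATAD5-luciferase cells per well preceded pin-tool compound transfer. Plates sat 15.5 hr at 37C under 5% CO2, then fluorescence was read after 30 min with CellTiter-Fluor.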

Assay [16] is described as follows: qHTS assay for small molecule disruptors of the mitochondrial membrane potential (AID 720635). Also: potency is read from the fitted curve at half-maximal effect. Summed up: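 HepG2 cells (2,000/well) attached overnight at 37C, then took compound for 1 hr at 37C, 5% CO2. Mito-MPS dye was added for 30 min; fluorescence was read at 490/535 nm (monomers) and 540/590 nm (aggregates).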
A short description of assay [17]: qHTS assay to test for compound auto fluorescence at 535 nm (green) in HepG2 cells (AID 720675).
Assay [18] can be described thus: qHTS assay to test for compound auto fluorescence at 590 nm (red) in HEK293 cell free culture (AID 720683). The gist of the method: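 Tox21 10K library compounds were pinned into cell-free DMEM with 10% FBS and fluorescence was read at excitation 540 nm. Activity is expressed as Rose Bengal sodium equivalency.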
Assay [19] concerns the target Glucocorticoid receptor (Homo sapiens) (UniProt P04150). In words: qHTS assay to identify small molecule agonists of the glucocorticoid receptor (GR) signaling pathway (AID 720691; active = well fitted activation curve with a large enough effect in the signal ratio in the repeat runs, not every such curve was filed as active; the % refers to the signal ratio). The gist of the method: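 Reporter read-out: fluorescence intensity following 2 h room-temperature LiveBLAzer B/G FRET substrate loading. Prior step: GR-bla HeLa cells held 4 h, then treated 18 h at 37 C.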

For assay [20] the target is unchanged. Put plainly: qHTS assay to identify small molecule antagonists of the glucocorticoid receptor (GR) signaling pathway (AID 720692; active = well fitted inhibition curve with a large enough effect in the signal ratio in the repeat runs, not every such curve was filed as active; the % refers to the signal ratio). The gist of the method: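 Dexamethasone (5 nM final) stimulated a stably integrated GRE-beta-lactamase reporter in HeLa cells during 18 h co-incubation with compounds; signal was quantified as fluorescence intensity of B/G FRET substrate after 2 h.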

A number with no mark means an inactive call. Results filed as inconclusive are left out. Activity calls are given as the source filed them. Unless noted, calls follow the shape of the dose curve; as a rule, active = well fitted curve in the direction sought with a large enough effect in the repeat runs; inconclusive = weak or mixed curves; inactive = no such curve, though single readings can be large; an effect the other way counts as inactive or inconclusive.

Sequence of Glucocorticoid receptor (Homo sapiens) (P04150 whole entry, looked up): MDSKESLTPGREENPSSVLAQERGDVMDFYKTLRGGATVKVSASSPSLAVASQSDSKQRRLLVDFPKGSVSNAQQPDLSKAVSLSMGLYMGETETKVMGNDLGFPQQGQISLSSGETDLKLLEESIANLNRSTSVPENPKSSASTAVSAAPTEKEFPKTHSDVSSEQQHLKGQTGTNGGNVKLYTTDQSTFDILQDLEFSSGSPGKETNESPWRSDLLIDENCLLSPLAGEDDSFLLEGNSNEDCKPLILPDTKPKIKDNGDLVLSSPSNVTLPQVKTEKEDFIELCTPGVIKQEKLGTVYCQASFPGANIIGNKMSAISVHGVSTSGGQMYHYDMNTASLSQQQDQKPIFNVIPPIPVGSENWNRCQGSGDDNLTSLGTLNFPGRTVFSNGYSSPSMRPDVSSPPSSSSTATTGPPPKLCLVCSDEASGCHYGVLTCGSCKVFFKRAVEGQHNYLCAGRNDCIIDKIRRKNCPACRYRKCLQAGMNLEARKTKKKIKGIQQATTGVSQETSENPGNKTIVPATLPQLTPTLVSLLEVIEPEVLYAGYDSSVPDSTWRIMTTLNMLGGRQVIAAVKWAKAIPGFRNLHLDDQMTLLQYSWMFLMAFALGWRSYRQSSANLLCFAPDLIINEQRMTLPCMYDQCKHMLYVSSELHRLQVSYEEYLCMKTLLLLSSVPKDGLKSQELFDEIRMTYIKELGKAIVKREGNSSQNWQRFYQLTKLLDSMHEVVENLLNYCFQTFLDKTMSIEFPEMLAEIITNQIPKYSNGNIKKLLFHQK

Take `O=C(O)c1cccc(N(Cc2cccnc2)c2ccc(OC(F)F)c(OC(F)F)c2)c1`: the Potency result in assay [1], in [2], in assay [3], in assay [4], in assay [6] and in assay [9] was “inactive” in each case. The Potency entry in assay [12] and in assay [14] was “inactive” throughout. Besides, the outcome in assay [5], in assay [7], in [8], in assay [10], in assay [11] and in [13] was inactive.

As to `O=C1c2cccc(O)c2C(=O)c2c(O)cc(CO)cc21`, the Potency entry in [2], in [3], in assay [15], in assay [4], in assay [6] and in assay [9] was “inactive” each time. Besides, the Potency result in [12], in assay [14] and in [19] was “inactive” throughout. Also, the Potency in assay [16] is 0.864 µM (active). Also, the outcome in assay [5], in assay [17], in assay [7], in assay [8], in assay [10] and in assay [18] was inactive. Further, the result in assay [11] and in assay [13] was inactive.

For `O=CNc1ccccc1`, the Potency entry in assay [2], in [3], in assay [15], in assay [4], in [16] and in assay [6] was “inactive” each time. The Potency result in assay [9], in assay [12] and in [19] was “inactive” throughout. The outcome in [5], in assay [17], in assay [7], in assay [8], in assay [18] and in [11] was inactive.

`CC[C@@H]1C[C@H](N(Cc2cc(C(F)(F)F)cc(C(F)(F)F)c2)C(C)=O)c2cc(C(F)(F)F)ccc2N1C(=O)OC(C)C`: the Potency result in assay [2], in [3], in assay [15], in assay [4], in assay [6] and in assay [9] was “inactive” throughout. In addition, the Potency entry in assay [12], in assay [14], in assay [19] and in assay [20] was “inactive” in each case. Moreover, the Potency in assay [16] was 4.33 µM (active). For the same compound, the compound was called inactive in [5], in assay [17], in assay [8], in [10], in assay [18] and in [11]. Also, the compound was classed as inactive in assay [13].

For `ClC(Cl)(Cl)c1ccc(C(Cl)(Cl)Cl)cc1`, the Potency result in assay [2], in assay [3], in assay [15], in assay [4], in [6] and in assay [9] was “inactive” throughout. In addition, the Potency result in assay [19] and in assay [20] was “inactive” in each case. Also, the Potency in assay [16] is 13.5 µM (active). Also, the result in assay [5], in assay [17], in assay [8], in assay [10], in assay [18] and in assay [11] was inactive. For the same compound, in assay [13], the result was inactive.

For the compound `O=c1[nH]cnc2ccccc12`, the Potency result in [1], in [3], in [4], in assay [16], in assay [9] and in assay [12] was “inactive” each time. The Potency result in assay [14], in assay [19] and in assay [20] was “inactive” each time. The compound was called inactive in [5], in [17], in [7], in [8], in assay [10] and in assay [11]. For the same compound, in assay [13], the compound was called inactive.

In the case of `CN(C(=O)CCCOc1ccc2[nH]c(=O)ccc2c1)C1CCCCC1`, the Potency result in assay [1], in assay [3], in [15], in assay [4], in [6] and in assay [9] was “inactive” each time. Further, the Potency entry in assay [12], in [14], in [19] and in assay [20] was “inactive” throughout. Further, the compound was classed as inactive in assay [5], in [7], in [10], in assay [18] and in assay [11].

Regarding `Cc1ccc(C(N)=O)cc1N`, the Potency entry in assay [2], in assay [3], in [15], in [4], in assay [16] and in assay [6] was “inactive” in each case. For the same compound, the Potency result in assay [9], in [12], in [14], in [19] and in assay [20] was “inactive” each time. The call in assay [5], in [17], in assay [8], in assay [10], in assay [18] and in assay [11] was inactive. Moreover, in [13], the compound was called inactive.
